SNCA expr inh: inhibitors of alpha-synuclein (SNCA) gene expression. HEK-293 SNCA-luciferase knock-in, luminescence, 24 h. Potency, µM (top dose mostly 57.2 µM), inactives show top-dose activity change, negative = inhibition, most hits filed as inhibitors. 140,000 tested, 0.17% active. AID 1671194;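 further: potency means the concentration at half of the fitted maximal effect; plate controls were DMSO cells for no effect and cell-free wells for full effect; nearly all actives have a fitted effect of over 45% in size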
HEK293 viab: reduces viability of HEK-293 SNCA reporter cells; HEK-293-SNCA-luc viability, GF-AFC fluorescence, 24 h; Potency, µM (doses to about 57.1 µM), inactives show at the highest dose activity change, negative = cytotoxicity, hits mostly cytotoxic; 150,000 tested, 0.12% active;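 further: potency means the concentration at half of the fitted maximal effect; 0% = DMSO-treated cells and -100% = medium-only wells without cells; nearly all actives have a fitted effect of over 30% in size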
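Cytotoxicity counterscreen: after 24 h compound treatment of genome-edited SNCA-luciferase HEK-293 cells, live-cell protease substrate GF-AFC read by fluorescence after 30 min; activity scaled between DMSO (0%) and medium-only (-100%), curves Hill-fitted.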
IP6K1 inhibitor: blocks human inositol hexakisphosphate kinase 1 | activity change, % (series mostly up to about 58 µM) | AID 1645851 | 140,000 tested, 0.81% active | IP6K1 kinase, ADP-Glo luminescence, 2 h; active compounds read low | Q92551; in the data active means activity change below about -25%; further: on the % scale 0 is the no-effect control and ±100 the full control effect
Target sequence (Q92551 whole entry, looked up): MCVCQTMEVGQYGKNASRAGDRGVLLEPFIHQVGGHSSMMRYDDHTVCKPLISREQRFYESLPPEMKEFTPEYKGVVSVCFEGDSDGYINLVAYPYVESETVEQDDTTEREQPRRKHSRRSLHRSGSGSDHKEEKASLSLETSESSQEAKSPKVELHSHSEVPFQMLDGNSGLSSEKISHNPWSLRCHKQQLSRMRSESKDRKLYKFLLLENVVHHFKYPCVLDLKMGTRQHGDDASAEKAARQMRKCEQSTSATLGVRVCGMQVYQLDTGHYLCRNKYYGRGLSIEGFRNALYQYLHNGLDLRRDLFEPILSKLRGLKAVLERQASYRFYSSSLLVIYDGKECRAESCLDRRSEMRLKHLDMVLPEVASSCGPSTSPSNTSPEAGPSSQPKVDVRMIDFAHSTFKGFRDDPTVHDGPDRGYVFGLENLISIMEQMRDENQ
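ADP-Glo luminescence measures ADP made by human IP6K1 during a 2 h RT reaction with ATP/IP6 (mix at 1.3 mM/130 uM); top library doses 57.5 and 19.1 uM final.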
KDM5B inh: blocks human KDM5B histone demethylase activity | Q9UGL1 | KDM5B demethylase, FDH-coupled NADH fluorescence (FDH is formaldehyde dehydrogenase) | Potency, µM (doses to about 57.7 µM), hits mostly inhibitors | 220,000 tested, 2.6% active; further: potency means the concentration at half of the fitted maximal effect; 0% is about no effect; nearly all actives have a fitted effect of over 70% in size
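KDM5BΔAP (200 nM final) in 50 mM HEPES pH 7.5, 0.01% Tween-20 was preincubated 10 min at RT with compound over a concentration range. Substrate mix (H3K4me3 12.5 µM, α-KG 25 µM, Fe²⁺, ascorbate, NAD⁺, FDH) was added, and NADH fluorescence change over 30 min gave dose-response curves.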
* = called active by the depositor; i = inactive; u = inconclusive; x = no result shown; [ ] = dose if it differs, or a comment. Compounds with a hit are over-represented: about 3% of the library has one in this group of screens. Unless noted, the call rests on the fitted dose curve; in most records, active means well fitted curve in the direction sought with a large enough effect; inconclusive means small, poorly fitted or top-dose-only effect, or another doubt; inactive means no such curve, though single readings can be large; an effect the other way counts as inactive or inconclusive.

SMILES	SNCA expr inh	HEK293 viab	IP6K1 inhibitor	KDM5B inh
CN(C)c1cccc(NC(=O)c2ccc3c(c2)NC(C)(COc2ccccc2)CO3)c1 (stereo not given)	u	-9.3%[87.6 µM]	-7.0	31.6µM*
Cn1c(C(=O)NCCc2cnc[nH]2)nc2nc(-c3ccccc3)c(Cl)cc21	4.7%[87.6 µM]	-1.7%[87.6 µM]	11.9	35.5µM*
CN(Cc1ccccc1)C(=O)c1cc(-c2cccc(C(F)(F)F)c2)nc2c1cnn2C	x	x	-7.3	x
Cc1c(CN2CCCC23CCN(c2ccc(C(F)(F)F)cn2)CC3)cc(C#N)n1C	30.6%	-5.3%	8.3	u
O=C(NCCc1ccccc1)C1CCCN(Cc2cccc(-c3ccc(F)cc3F)c2)C1 (stereo not given)	-19.5%	-5.3%	4.9	x
O=C(c1ccccc1)N1CCCC2(C1)Nc1cccnc1NC2=NCc1ccccc1 (stereo not given)	2.6%	-6.0%	0.0	28.2µM*
Cc1noc(-c2ccn3c(CNC(=O)COc4ccc(F)cc4)nnc3c2)n1	-5.0%	-10.9%	3.6	12.6µM*
O=C(COc1ccccc1-n1cnnc1)NC1CCCc2c1[nH]c1ccccc21 (stereo not given)	12.0%	4.9%	0.0	i
O=C(c1cccc(F)c1)N1CC(Oc2ccc(-c3noc(C4CCOCC4)n3)cc2)C1	u	-19.7%	-3.2	i
COc1cc(OC)c(C(=O)N2CCCC[C@H](N(C)C)C2)cc1OC	9.6%	-3.3%	-9.5	i
COc1ccc(-c2ccc3nnc(CNC(=O)COc4cccc(C)c4)n3n2)cc1	13.8%	-2.2%	7.4	25.1µM*
Cc1ccccc1-c1nc2cnccn2c1NCCC(=O)N1CCCCC1	116.6%	20.1%	22.7	25.1µM*
O=C(NC1CCCN(c2ccc3nnc(-c4ccccc4)n3n2)C1)c1ccc(Cl)cc1 (stereo not given)	x	x	15.5	x
O=C(O)CCCCCN1C(=O)CC(c2ccccc2)CC1=O	x	x	x	i
COc1ccccc1-c1cccc(C(=O)N2CCN([S+](=O)([O-])c3cccc(C(F)(F)F)c3)CC2)c1	-21.0%	5.1%[12.5 µM]	14.2	x
COc1cccc(-c2cc(C(=O)NC3CCC3)c3cnn(C)c3n2)c1	x	x	6.6	x
COc1ccc(-n2nc3n(c2=O)CCN(Cc2ccsc2)C3)cc1	50.6%	-22.3%	-9.6	i
CN(C)c1ccc(-c2nnnn2[C@H]2CO[C@H]3[C@@H]2OC[C@H]3OC(=O)Nc2cccc(C#N)c2)cc1	4.2%	-1.1%	25.3	35.5µM*
CN(C)C(=O)c1ccc2c(c1)N(C)C(CC(=O)NCC(C)(C)O)CO2 (stereo not given)	u	5.3%	2.9	i
CCCNC(=O)CCc1ccnc(N2CCCC2)c1	15.4%	5.0%	1.6	22.4µM*
CC(C)Nc1nccc(C2(c3ccccc3Cl)CCNCC2)n1	12.3%	-1.2%	-3.2	u
COCc1ccc2c(c1)c(OC(C)(C)C(=O)NCCCN1CCCC1=O)nn2CCC(C)C	-23.4%	-4.6%	-5.6	u
O=C(O)CCc1ccnc(N2CCCC2)c1	-8.9%	-8.7%	4.5	u
COc1ccccc1-c1cc(-c2cccs2)nc2c(C)noc12	-15.5%[87.6 µM]	0.8%[87.6 µM]	-19.0	35.5µM*
O=C(Nc1ccc(F)cc1)c1cc2n(n1)CC(c1ccc(Br)cc1)OC2 (stereo not given)	-21.9%	13.5%	27.1	u
SMILES	SNCA expr inh	HEK293 viab	IP6K1 inhibitor	KDM5B inh
CCOC(=O)CCNC(=O)N1CCc2c(nc3cc(-c4ccccc4)[nH]n3c2=O)C1	4.8%	1.2%	15.9	28.2µM*
COc1ccccc1CNC[C@@H]1C=C(C)[C@H](Cc2nc3c(C)cccc3[nH]2)C[C@H]1C(C)C	u	35.5µM*	5.8	i
CC1=C[C@@H](CN2CCOCC2)[C@H](C(C)C)C[C@H]1Cc1nnc(-c2ccc(N(C)C)cc2)o1	-21.9%	-10.2%	10.2	35.5µM*
CC[C@@H]1[C@H](NC(=O)c2cccc(N3CCS(=O)(=O)CC3)c2)[C@@H]2CCO[C@H]12	-6.4%	-4.0%	-9.9	22.4µM*
CC(C)c1nc2c(c(-c3ccc(Cl)cc3)n1)CN(C(=O)C(C)(C)C)CC2	-10.9%	-15.6%	-1.8	x
COCCN1Cc2ccc(NCc3ccccc3)nc2C(C)(C(=O)N(C)CCOC)C1 (stereo not given)	-22.7%[87.6 µM]	27.2%[87.6 µM]	8.1	35.5µM*
Cn1cc(CN2CCc3ccccc32)ccc1=O	6.7%	u	-4.0	10µM*
COc1ccc(C(=O)NC(C)c2nncn2C)cc1OC1CCN(C(C)=O)CC1 (stereo not given)	-22.9%	-1.3%	-8.9	i
CCOc1ccc(CNC(=O)C2CCCN(c3nn4cc(-c5ccc(F)cc5)nc4s3)C2)cc1 (stereo not given)	80.6%	4.5%	1.3	i
COCCNC(=O)c1ccc2nnc(-c3cncc(Cl)c3)n2c1	24.5%	3.8%	12.0	100µM*
CCC1(CO)CCCN(Cc2ccc3c4c(cccc24)C(=O)OC3)C1 (stereo not given)	-17.8%	1.7%	7.4	11.2µM*
CN(C)C[C@@H]1CN(c2ncccn2)C[C@H]1NC(=O)Cc1c[nH]c2ccccc12	u	-1.5%	17.6	u
COc1ccc(-c2nc(N3CCOCC3)cc3c2CN(Cc2cnn(C)c2)C3=O)cn1	11.3%[87.6 µM]	2.7%[87.6 µM]	12.4	39.8µM*
CN(Cc1ccccc1)C(=O)c1ccc2c(c1)NC(C)(COc1ccccc1)CO2 (stereo not given)	u	u	10.6	39.8µM*
Cc1ccc(NC(=O)c2cc3c(N4CCSCC4)nc(C)cn3n2)cc1	-18.9%	-1.1%	7.3	35.5µM*
O=C(c1ccccc1F)N1CCC2(CC1)CC(=O)N(c1ccccc1)c1ccccc1O2	-13.4%	3.1%	0.4	i
CC1(COc2ccccc2)COc2ccc(C(=O)NCCc3cnc[nH]3)cc2N1 (stereo not given)	u	10.3%[87.6 µM]	-4.4	35.5µM*
